In all, about 48,000 compounds went through this assay and about 13,000 (27%) showed an effect of 50% or more. This is one part of the list.
Test system: Wolbachia pipientis
Experiment: Anti-Wolbachia Cell-Based Screen
Format: functional
Set-up: scale not given: in the data most compounds retested in dose-response had high values
Conditions: 5 µM

SMILES	Percent Effect
CS(=O)(=O)N1CCCC12CCN(Cc1nccs1)CC2.O=C(O)C(F)(F)F	-14.48%
CC(C)CCN1CCc2[nH]nc(C(=O)N3CCCC3C)c2C1.O=C(O)C(F)(F)F (stereo not given)	-10.1%
NC(=O)C1CCN(c2nccc(-c3c[nH]nc3C3CCCCC3)n2)CC1	81.82%
Cc1cccc(CN2CCC(c3nnsc3S(C)(=O)=O)CC2)c1	168.1%
CC(C)c1nc2c(n1C)CCN(CCCc1nc3ccccc3o1)C2	-2.699%
Cc1nc(-c2ccccc2)sc1CSCCS(C)(=O)=O	5.255%
Cc1cc(N2CCC(O)(C(=O)O)CC2)nc2ccccc12	-10.2%
O=C1NCCc2c1sc1ccc(C(=O)N3CC[C@H](CO)[C@H](O)C3)cc21	1.887%
O=C(NCc1cccs1)NCC1(O)CCc2ccccc2C1 (stereo not given)	-8.141%
COc1cccc2c1OCC(Cc1cc(C(=O)N3CCCC3)ccn1)C2 (stereo not given)	103.2%
CC(c1nc(C2CC2)no1)N1CCN(Cc2ccsc2)CC1 (stereo not given)	3.758%
COc1ccccc1OC1CCN(C(=O)c2cnc(C)cc2C)CC1	-3.522%
CCNC(=O)NCc1ccnc(N(C)C)n1	-21.64%
Cc1nnc(NC(=O)NCc2ccc(C)n2C)s1	1.794%
CC(C)c1nc(C2CCCN(C(=O)CCCn3cncn3)C2)no1 (stereo not given)	2.854%
O=C(CSc1ccc2c(c1)OCCO2)NS(=O)(=O)c1ccccc1F	11.66%
CCOc1ccc(Cl)c(C(=O)NC(C)C(N)=O)n1 (stereo not given)	-12.05%
Cn1nc(C(=O)N2CCCCCC2)cc1NC(=O)c1ccccc1	99.88%
COC(=O)c1ccc(N2CCN(C(=O)c3cc(C)on3)C(C)C2)cc1 (stereo not given)	-4.868%
CCCc1nnc(N(C)CC2CCN(CC(C)C)CC2)o1	-8.883%
Cc1cc(O)cc(=O)n1CCCC(=O)Nc1n[nH]c2ccccc12	106.8%
Nc1ccnn1C1CCN(Cc2ccccc2)C1 (stereo not given)	-4.351%
CN(C)C(=O)c1cccc(NC(=O)N2CCCC(C(F)(F)F)C2)c1 (stereo not given)	13.97%
O=C(O)C(F)(F)F.O[C@@H]1CCN(CC2CCOC2)[C@H]1Cc1ccccc1 (stereo not given in full)	-6.584%
Cc1noc(C)c1CCCNC(=O)C1CCN(C(C)C)CC1	1.059%

SMILES	Percent Effect
CCOC(=O)c1nc(COc2c(C)occc2=O)no1	107.7%
COCc1ncn2c1CN(S(=O)(=O)c1cccc(OC)c1)CC2	5.522%
Cc1cc(NC(=O)c2nc(N3CCCC3)ncc2Cl)ccc1Br	7.259%
CN(C)C(=O)CO[C@@H]1CN(Cc2ccccc2)[C@@H]2CCCO[C@@H]21	-2.745%
CC(C)NC(=O)c1ccc2c(c1)nc1n2CCN(C(C)C)C1	-1.576%
CC(Oc1ccc(S(C)(=O)=O)cc1)C(=O)NC(N)=O (stereo not given)	-0.9866%
O=C(CCOc1ccccc1F)N1CCCCC1Cn1cccn1 (stereo not given)	114.4%
CC(C)(C)c1ncc(C(=O)NCCNc2ncccn2)s1	108.5%
CCOCC(=O)N1Cc2nccn2CC(CN2CCCC2)C1.O=C(O)C(F)(F)F (stereo not given)	-4.064%
O=S(=O)(c1ccccc1)N1C(CN2CCOCC2)[C@]2(O)CC[C@H]1CC2 (stereo not given in full)	83.09%
CCOc1ccccc1OC1CCN(C(=O)c2cc[nH]n2)CC1	-11.18%
O=C(c1ccccc1OC1CCCC1)N1CCCC(n2cncn2)C1 (stereo not given)	131.9%
COc1cc(CCC(C)O)c(OC)c2c1OCO2 (stereo not given)	17.45%
CCc1c(C(=O)N2CCCN(C(C)=O)CC2)cnn1C(C)(C)C	7.313%
O=C(CCCc1ccc(F)cc1)N1C[C@@H](CN2CCOCC2)[C@@H](CO)C1	-13.37%
CC(C)(C)N1CC(C(=O)N2CCN(CCc3ccccc3)CC2)CC1=O (stereo not given)	4.322%
CC(C)c1ncc2c(n1)CN(Cc1nc(-c3ccccn3)no1)CC2	114.4%
CCC(CC(=O)Nc1ccc2c(c1)CC(=O)N2)c1ccccc1 (stereo not given)	3.416%
O=c1n(CCNCc2ccc3ccccc3c2)nc2ccccn12	96.37%
COC(=O)[C@@H]1Cc2ncn(C(C)C)c2CN1S(=O)(=O)Cc1ccccc1	1.678%
CCN(C)c1ncnc2c1CCN(C(=O)NCc1cccnc1)CC2.O=C(O)C(F)(F)F	18.48%
Cc1cc(C[C@@H]2CCC[C@H]2NCc2cccc(F)c2F)on1.O=C(O)CC(O)(CC(=O)O)C(=O)O	111.2%
COCCOc1ccc(F)cc1NCc1nc2ccccc2n1C	110.1%
CN(C)c1cc(CNC(=O)Nc2ccc(F)cc2)ccn1	2.745%
Cc1ccc(Oc2ncccc2C(=O)N(C)CCCN(C)C)c(C)c1	137.8%

SMILES	Percent Effect
CNC(=O)CCc1cc(C2CCCN2S(C)(=O)=O)nc(C)n1 (stereo not given)	95.26%
Clc1ccccc1C1(c2ccnc(-c3ccncc3)n2)CCNCC1	-9.027%
Cn1ccnc1SCCNc1nccc(C(F)(F)F)n1	-12.11%
COc1cc(N2C[C@H]3CN(C(=O)c4cnccn4)C[C@H]3C2)ncn1	6.779%
Cn1cc(CNC2CCc3c(ccc(=O)n3Cc3ccncc3)C2)cn1.O=C(O)C(F)(F)F.O=C(O)C(F)(F)F (stereo not given)	101.4%
Cc1occc1C(=O)N1CCCC(c2nncn2C)C1 (stereo not given)	118%
COCCNC(=O)[C@H]1C[C@@H]2CCN(c3nncs3)C[C@H]2O1.O=C(O)C(F)(F)F	-6.597%
COc1ccc2c(ccn2CCC(=O)Nc2n[nH]c(CC(C)C)n2)c1	106.4%
CN(C)Cc1nc(C(C)(C)NC(=O)c2ccnn2C)no1	0.5486%
N#Cc1cccc(CNC(=O)C2=NN(c3ccccc3)C(=O)CN2)c1	-6.333%
Cc1cc(CSc2ccccn2)on1	-1.483%
COc1ccccc1OCCN1CCCC(c2cc(C(N)=O)[nH]n2)C1 (stereo not given)	-3.836%
CC(C)NC(=O)N1CCN(CCn2cccn2)c2ncccc2C1.O=C(O)C(F)(F)F	105%
Cc1nc(CN2CCC(O)(c3ccccc3F)CC2)c2ccccn12.O=C(O)CC(O)(CC(=O)O)C(=O)O	94.96%
CCN(C)S(=O)(=O)NCC1(c2ccccc2Br)CC1	2.269%
CCOc1cc(CN(C)CCOC)ccc1OC(F)F	9.652%
Cc1cccc(CN2CC[C@H]3CO[C@H](CNC(=O)N(C)C)[C@H]3C2)c1.O=C(O)C(F)(F)F	-5.522%
Cc1nc(CN2C(=O)CCC23CCN(c2ncccn2)CC3)cs1.O=C(O)C(F)(F)F	11.75%
Cc1cnc(C)c(N2CCC(c3nccn3Cc3cscn3)CC2)n1	32.35%
CC(SCC(=O)NC(N)=O)c1ccccc1F (stereo not given)	-3.716%
CCN1CC2(CCN(CCOCCO)CC2)CC(c2ccccc2)C1=O (stereo not given)	6.251%
Cn1ccnc1CN1CCN(CC(=O)NCC(F)(F)F)CC1	1.598%
CC(C)n1nc2c(cc1=O)CN(Cc1nc(-c3ccoc3)no1)CC2	17.12%
Cn1ncnc1NCc1ccc(F)cc1	113.5%
NC(=O)Nc1cccc(CNC(=O)CCCc2ccccc2)c1	3.307%

SMILES	Percent Effect
COc1ccc2cccc(CC(=O)NCc3nccc(N)n3)c2c1	-13.23%
COCCCC(=O)NCc1cccc(NC(N)=O)c1	-9.096%
Cc1ccc(C)c(N2CCN(CC3(O)CCNC3)CC2)c1 (stereo not given)	-4.262%
O=C(O)C(F)(F)F.O=C1COC2(CCN(Cc3cccs3)CC2)CN1c1ccccc1	-12.07%
NC(=O)CCC1CCCN(c2ccc3c(Cl)ccnc3c2F)C1 (stereo not given)	-4.467%
N#Cc1cccnc1N1CCCN(CC(=O)N2CCNC(=O)C2)CC1	-3.438%
CN(C)CCN1C[C@@H]2CN(S(=O)(=O)c3cccs3)C[C@@H]2C1=O.O=C(O)C(F)(F)F	-17.1%
O=C(c1nc2c(s1)CCCN2C(=O)C1CC1)N1CCCC1	12.54%
Cc1ccc(NC2CCN(C(=O)CC3CCCO3)CC2)nn1 (stereo not given)	6.763%
N#Cc1cnc(NC2CCN(C(=O)C3CCCCC3)CC2)c(Cl)c1	1.1%
CCCc1nnc2sc(C3CCS(=O)(=O)CC3)nn12	102.2%
O=C(C1CCOCC1)N1C[C@@H]2CN(Cc3ccsc3)CCO[C@@H]2C1.O=C(O)C(F)(F)F	4.767%
CN1CCN(C(=O)[C@H]2C[C@@H]3CCN(c4ncc(F)cn4)C[C@@H]3O2)CC1.O=C(O)C(F)(F)F	-9.48%
Clc1ccc(CN(CCN2CCOCC2)Cc2cccnc2)c(Cl)c1	143.8%
FC(F)(F)c1[nH]nc2c1CN(Cc1ccccc1)CC2	-6.07%
COC(=O)c1ccc(Cn2cccc(C(F)(F)F)c2=O)s1	-1.829%
O=C(COC[C@H]1CC[C@H]2[C@H](CCN2c2ncccn2)O1)N1CCCC1.O=C(O)C(F)(F)F	-10.98%
C=C(C)CN(CC)C(=O)CN1CCCC1C(=O)N(C)C (stereo not given)	1.656%
Cc1cc(=O)[nH]c(SCC(=O)N(C)CC2Cc3ccccc3CN2C)n1 (stereo not given)	-1.755%
O=C(c1ccsc1)N1C[C@@H](CN2CCCC2)[C@@H](CO)C1	20.63%
CCN(CC(F)(F)F)C(=O)C1CCCN(Cc2nc(C)c(C)o2)C1 (stereo not given)	-1.409%
N#Cc1ccc(CN2CCCN(C(=O)CCn3cncn3)CC2)cc1	-4.749%
O=C(Cc1ccncc1)N1C[C@@H]2CC[C@H](C1)N(Cc1ccccc1)C2=O	6.116%
O=C(Nc1cncc(Br)c1O)c1ccon1	-9.076%
O=C(NCc1cccc(F)c1F)c1cc(CN2CCCC(O)C2)on1 (stereo not given)	-4.232%
